The text below walks through data of PubChem BioAssay (NCI).

Structures are written as SMILES. This is part of a sample that, as a whole, favours compounds with a hit. Of some 83,000 tested, about 20% had one in any assay.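 Growth was measured after 48 h exposure to one concentration of compound in 96-well plates. Values under 10 count as active.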 Values without a mark were called inactive. Activity calls are given as the source filed them.

Holding throughout (assay): NCI-60 one-dose screen, 48 h (100 = growth as untreated, 0 = no growth, -100 = all killed)
Conditions in all cases: 10 µM unless noted

In assay [1] the test system is SK-MEL-2 melanoma.
In assay [2] the test system is EKVX NSCLC.
The test system of assay [3] is SN12C renal.
The test system of assay [4] is TK-10 renal.
Assay [5] deals with ACHN renal.
For assay [6], the system named is CAKI-1 renal.
For assay [7], the system named is A498 renal.
Assay [8] relates to CCRF-CEM leukemia.
Assay [9] has as its system MOLT-4 leukemia.
The test system of assay [10] is RPMI-8226 leukemia.
For assay [11], the system named is OVCAR-8 ovarian.
For assay [12], the system named is OVCAR-5 ovarian.
Assay [13] deals with OVCAR-4 ovarian.
In assay [14] the test system is SK-OV-3 ovarian.
For assay [15], the system named is IGROV1 ovarian.
Assay [16] concerns OVCAR-3 ovarian.
Assay [17] deals with HS 578T breast.
For assay [18], the system named is NCI/ADR-RES ovarian.
The subject of assay [19] is UO-31 renal.
The test system of assay [20] is SR leukemia.

Regarding `O=C1C=CC(Nc2ccccc2[N+](=O)[O-])C1Nc1ccccc1[N+](=O)[O-]` (configuration not stated), the growth in [1] was 67.9%; in [2] it was -97.1% (active); in [3], 36.9%; in assay [4] it was -45.3% (active); in [5] it was -96% (active); in [6], -24.3% (active). Also, the growth was 96.8% in assay [7]; 10.5% in assay [8]; 29.4% in assay [9]; -17.4% (active) in assay [10]; 31% in assay [11]; 12.3% in assay [12]. Besides, the growth was 3.47% (active) in assay [13]; 109% in assay [14]; 86% in [15]; -81.3% (active) in assay [16]; 32% in assay [17]; -26.8% (active) in assay [18].

Regarding `OCC1C2C=CC(C2)C1CO` (configuration not stated), the growth is 114% in assay [1]; 102% in [2]; 93.1% in [19]; 112% in assay [4]; 105% in assay [5]; 92.5% in assay [7]. Further, the growth in assay [8] was 126%; in assay [9], 97.9%; in [20], 78.7%; in assay [10], 97%; in [11] it was 98.6%; in assay [12], 101%. Besides, the growth in [13] was 94%; in assay [14], 175%; in [15], 101%; in assay [16], 107%; in assay [17], 104%; in assay [18], 104%.

For the molecule `COc1cccc(-n2cc(-c3nc(Nc4cc(C)[nH]n4)c4ccccc4n3)nn2)c1`, the growth in [1] was 50.9%; in [3], 41%; in assay [19], 15.4%; in assay [4], 33.3%; in [5], 24%; in [6], 2.59% (active). Moreover, the growth was 36.1% in assay [7]; 32.6% in assay [8]; 11% in assay [9]; 27.8% in assay [20]; 48.4% in [10]; 38.3% in assay [11]. The growth in assay [12] was 56.5%; in assay [13] it was 17.2%; in assay [14], 10.8%; in [15] it was 18%; in assay [16], 59.4%; in assay [17], 46.4%. In addition, in assay [18], the growth is 30.6%.

As for `COc1cc(C(=O)/C=C/c2c(C)n([O-])c3ccc(C)cc3[n+]2=O)cc(OC)c1OC`, the growth is 84.3% in assay [1]; 50.8% in [2]; 60% in assay [3]; -27.3% (active) in assay [19]; 26.6% in [4]; 6.71% (active) in assay [6]. The growth in [7] is 95.3%; in assay [9], -30.2% (active); in assay [20], -35.2% (active); in assay [10] it was -17.3% (active); in assay [11], 5.36% (active); in [12] it was 78.3%. The growth in assay [13] is 36.9%; in assay [14], 96%; in assay [15], 73.7%; in [16], 13.2%; in assay [17], 52.8%; in [18], 81.2%.

As to `COc1nc2c(cc1S(=O)(=O)c1ccccc1)CCc1c-2cnn1-c1ccc(Cl)cc1`, the growth in assay [1] is 97.2%; in assay [2] it was 90.4%; in assay [19], 99.3%; in assay [4] it was 110%; in assay [5] it was 102%; in assay [6] it was 90.8%. For the same molecule, the growth is 82.4% in [7]; 84.2% in assay [8]; 86.3% in [9]; 80.7% in assay [20]; 93.3% in assay [10]; 104% in assay [11]. In addition, the growth in [12] is 85.5%; in [13], 90.4%; in [14], 95.5%; in assay [15] it was 100%; in [16] it was 111%; in assay [17], 82%. Further, in [18], the growth was 89.9%.

For `CC/C(=C(\c1ccccc1)c1ccc(OCCNC)cc1)c1ccccc1`, the growth is -90.5% (active) in [1]; -69.2% (active) in assay [2]; -90.5% (active) in assay [3]; -80.7% (active) in assay [4]; -95% (active) in assay [5]; -68.2% (active) in assay [6]. In addition, the growth is -62.2% (active) in [7]; 0.764% (active) in assay [8]; 27.1% in assay [9]; -40.9% (active) in assay [10]; -85.2% (active) in assay [12]; -67.1% (active) in assay [13]. Further, the growth in [14] is -53.8% (active); in assay [15], -93% (active); in assay [16], -92.1% (active); in assay [17], -55.6% (active); in assay [18], -87.3% (active).

With `CCCCCCCCOC(=O)CC[C@@H](C)[C@H]1CC[C@H]2[C@@H]3[C@H](OC(=O)CCN)C[C@@H]4C[C@H](OC(=O)CCN)CC[C@]4(C)[C@H]3C[C@H](OC(=O)CCN)[C@]12C`, the growth is 126% in assay [1]; 77.6% in [3]; 105% in [19]; 136% in [4]; 96.2% in assay [5]; 108% in assay [6]. Also, the growth in assay [7] was 131%; in assay [8], -37.5% (active); in assay [9] it was 26.1%; in [20], -12.9% (active); in [10], 77.8%; in [11] it was 69.5%. Besides, the growth in assay [12] is 92.1%; in assay [13] it was 75.7%; in assay [14], 90.9%; in [15], 77.2%; in assay [16], 108%; in assay [17], 79.5%. The growth in assay [18] was 101%.

`N#CC1=C(N)Oc2c(ccc3ccccc23)C1c1cccs1` (configuration not stated): the growth in assay [1] was 52.5%; in assay [3], 26.5%; in assay [19], 46.5%; in assay [4], 77.6%; in [5], 35.2%; in assay [6], 48.9%. Further, the growth in assay [7] is -5.58% (active); in [8] it was 5.17% (active); in [9], 1.98% (active); in assay [20], -11.2% (active); in assay [10] it was -17.3% (active); in assay [11], 17.2%. Besides, the growth is 34.9% in [12]; 12.6% in [13]; 5.5% (active) in assay [14]; 60.3% in assay [15]; -38.8% (active) in [16]; 22.3% in assay [17]. Moreover, in [18], the growth is 14.5%.
